Source: PubChem (National Center for Advancing Translational Sciences (NCATS))
Shiga inhibitor: A qHTS for Small Molecule Inhibitors of Shiga Toxin. Vero cells, Shiga toxin protein synthesis inhibition reporter. inhibition, % at 38.7 µM. hit rate 9.2% among 290,000. AID 2315, 2010; in the data active means inhibition mostly above about 28%, no sharp cut-off; inactive means mostly below about 43%
Pf growth 48h: Primary qHTS for delayed death inhibitors of the malarial parasite plastid, 48 hour incubation. P. falciparum luciferase growth in erythrocytes, 48 h. Potency, µM (doses to about 28.7 µM), usual class: inhibitors. hit rate 5.9% among 310,000
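A one-generation exposure of luciferase-tagged malaria parasites in RPMI 1640/Albumax erythrocyte culture, 37 C and 5% CO2. Inhibition is inferred from decreased luminescence after adding detection reagent.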
LmPK inhibitor: qHTS Assay for Inhibitors of Leishmania Mexicana Pyruvate Kinase (LmPK) | Q27686 | purified LmPK, Kinase-Glo ATP luminescence, 1 h | Potency, µM (series often up to 57.5 µM), actives largely listed as inhibitors | hit rate 0.37% among 290,000 | AID 1721, 2009
Target sequence (Q27686 whole entry, looked up): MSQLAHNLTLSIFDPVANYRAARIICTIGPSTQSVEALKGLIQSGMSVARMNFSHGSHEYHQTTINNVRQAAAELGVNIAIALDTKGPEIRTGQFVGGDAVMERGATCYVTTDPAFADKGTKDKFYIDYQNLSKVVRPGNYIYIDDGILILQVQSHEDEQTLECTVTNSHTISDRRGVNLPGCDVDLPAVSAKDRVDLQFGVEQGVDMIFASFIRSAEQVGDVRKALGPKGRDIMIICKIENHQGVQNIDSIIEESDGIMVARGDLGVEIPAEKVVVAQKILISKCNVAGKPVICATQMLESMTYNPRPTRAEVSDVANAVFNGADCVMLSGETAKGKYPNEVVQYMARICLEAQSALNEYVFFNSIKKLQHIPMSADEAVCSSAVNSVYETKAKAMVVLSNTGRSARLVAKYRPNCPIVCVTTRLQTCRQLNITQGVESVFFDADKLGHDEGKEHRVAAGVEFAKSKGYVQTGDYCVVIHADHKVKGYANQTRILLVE
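Kinase-Glo luminescence read after 1 h RT reaction of 0.1 nM LmPK with 0.5 mM PEP and 0.1 mM ADP. Activity scaled between uninhibited and enzyme-free controls.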
CHX counter: Cycloheximide Counterscreen for Small Molecule Inhibitors of Shiga Toxin. cell reporter, cycloheximide protein synthesis inhibition counterscreen. max response, %. hit rate 12% among 300,000. AID 2314, 2010; in the data active means max response mostly above about 13%, no sharp cut-off; inactive means mostly below about 14%; further: read at 38.3 µM for the half of the compounds with a filed dose
Pf growth 96h: Primary qHTS for delayed death inhibitors of the malarial parasite plastid, 96 hour incubation; AID 504834, 2011; Potency, µM (titrated, usually from 28.7 µM), hits mostly inhibitors; hit rate 6.9% among 320,000; P. falciparum luciferase reporter growth, 96 h
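Erythrocytes infected with luciferase-expressing P. falciparum were dispensed at 2% hematocrit and 0.05% parasitemia (final), then incubated with compounds 96 hours at 37 C in 5% CO2. Luminescence after detection reagent addition reported growth.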
Large screens that a line does not name were inactive. Only some compounds are listed: those with a hit (about 22% of all), similar ones and a draw of the others. Unless noted, the call rests on the fitted dose curve; in most records, active means well fitted inhibition curve with a large enough effect; inconclusive means small, poorly fitted or top-dose-only effect, or another doubt; inactive means no such curve, though single readings can be large or run the other way.

COc1ccc(C(CCN2CCCCC2)c2c(OC)cc(OC)c3c(-c4ccccc4)cc(=O)oc23)cc1 (stereo not given)	Pf growth 48h 10µM, Pf growth 96h 9.3µM
CCOc1ccc(NC(=O)CN(C)C(=O)c2c(C)nn(-c3ccccc3)c2Cl)cc1OCC	none (no result: Shiga inhibitor, LmPK inhibitor, CHX counter)
O=c1cc(-c2ccc(O)cc2)oc2cc(O[C@@H]3O[C@H](CO)[C@H](O)[C@H](O)[C@H]3O)cc(O)c12	none (no result: Pf growth 48h, LmPK inhibitor, Pf growth 96h)
Cc1ccc(C(=O)OCN2C(=O)c3ccccc3C2=O)o1	none (no result: Shiga inhibitor, LmPK inhibitor, CHX counter)
COc1cccc(/C=C/C(=O)OCC(=O)c2c[nH]c3ccccc23)c1OC	Pf growth 48h inconclusive, CHX counter 11
CC(OC(=O)CSc1ccc([N+](=O)[O-])cc1)C(=O)NC1CC1 (stereo not given)	Pf growth 48h inconclusive (no result: Shiga inhibitor, LmPK inhibitor, CHX counter)
O=C(O)c1ccccc1-c1c2ccc(=O)cc-2oc2cc(O)ccc12	none (no result: LmPK inhibitor)
O=C(CNC(=O)c1ccccc1F)OCCCOC(=O)CNC(=O)c1ccccc1F	none (no result: Shiga inhibitor, LmPK inhibitor, CHX counter)
CCCCSc1nnc2c(n1)[nH]c1ccccc12	Shiga inhibitor 128, CHX counter 46
Cc1ccc(C(C(=O)NCc2ccco2)N(C(=O)Cc2cccs2)c2cccnc2)cc1 (stereo not given)	none
C/C(=N/NC(=O)c1ccco1)c1cccc(NC(=O)c2ccc(C)s2)c1	Shiga inhibitor 68, CHX counter 56
CC(=O)N1[C@H](Cc2ccccc2)C=C[C@]1(C)C(=O)NCCN1CCOCC1	CHX counter 11, Pf growth 96h inconclusive
COc1ccc(OC)c(NC(=O)CSCC(=O)O)c1	Pf growth 96h inconclusive
CC(C)Cn1nc(NC(=O)c2ccco2)c2cc3ccccc3nc21	Pf growth 96h inconclusive
Cc1cccc(C)c1NC(=O)CNC(=O)c1ccccc1OCc1ccccc1	Pf growth 48h inconclusive (no result: Shiga inhibitor, LmPK inhibitor, CHX counter)
CN(C)c1ccc(-c2nc3cc(N)ccc3o2)cc1	CHX counter 13.5
CC1=C(C)CC(C(=O)NCCCN2CCCC2=O)C(C(=O)O)C1 (stereo not given)	Pf growth 48h inconclusive, Pf growth 96h inconclusive
COc1ccccc1C(=O)NCCC(=O)N(C)CC(=O)Nc1ccc(N2CCOCC2)cc1	none (no result: Shiga inhibitor, LmPK inhibitor, CHX counter)
O=C(CN1C(=O)C2C3c4ccccc4C(c4ccccc43)C2C1=O)Nc1ccccc1C(=O)O (stereo not given)	Pf growth 96h inconclusive
C=CCN1C(=O)S/C(=C\c2ccc(N3CCOCC3)cc2C)C1=O	CHX counter 35 (no result: Pf growth 96h)
CC1CN(C(=O)CSc2nnc(-c3cccs3)n2N)CC(C)O1 (stereo not given)	none (no result: Shiga inhibitor, LmPK inhibitor, CHX counter)
COc1c(C(CC(C)C)OC(C)=O)ccc2c1C(=O)OCc1cc(C)cc(O)c1O2 (stereo not given)	Pf growth 48h 8.28µM
CCC(C)(C)NC(=O)CN(Cc1ccco1)C(=O)CCC(=O)Nc1nccs1	none
Cc1cc(NC(=O)C2CCCO2)ccc1Br (stereo not given)	Pf growth 96h inconclusive
COc1cc(C(=O)NCC2CCCN2S(=O)(=O)c2cccs2)cc(OC)c1OC (stereo not given)	Pf growth 48h 12µM, Pf growth 96h inconclusive (no result: Shiga inhibitor, LmPK inhibitor, CHX counter)
Cc1csc(NC(=O)C2CCCN(S(=O)(=O)c3cnc[nH]3)C2)n1 (stereo not given)	Pf growth 96h 12µM (no result: Pf growth 48h)
O=C(NCCc1ccc(F)cc1)C(=O)NCC1CCCN1S(=O)(=O)c1cccs1 (stereo not given)	Pf growth 48h 13µM, Pf growth 96h inconclusive (no result: Shiga inhibitor, LmPK inhibitor, CHX counter)
O=C(OCC(=O)N1CCN(C(=O)c2ccco2)CC1)c1cccc(F)c1	none (no result: Shiga inhibitor, LmPK inhibitor, CHX counter)
O=C(N/N=C/C1CCCCC1)c1cc(Cl)ccc1O	Shiga inhibitor 45.3
CCC(Sc1nc2n[nH]c(C)c2c(=N)n1-c1ccc(C)c(Cl)c1)C(=O)N1CCOCC1 (stereo not given)	Pf growth 48h 13µM
O=C(NC(=S)Nc1ccc(Br)cn1)c1cncc(Br)c1	Pf growth 96h 13µM
O=C(CCc1nnc2ccc(N3CCC4(CC3)OCCO4)nn12)NCc1ccc(F)cc1	none
COc1ccccc1NS(=O)(=O)c1cc(NC(=O)CCc2nc3ccccc3c(=O)[nH]2)ccc1C	Pf growth 48h inconclusive, Pf growth 96h 10.4µM (no result: Shiga inhibitor, LmPK inhibitor, CHX counter)
CCOC(=O)NC(N(O)c1cccc(Cl)c1)C(Cl)(Cl)Cl (stereo not given)	CHX counter 20
O=C(C1CCN(C2CCN(Cc3ccc4c(c3)CCO4)CC2)CC1)N1CCOCC1	Pf growth 96h 12µM
COc1ccc([C@@H]2[C@@H]3C(=O)N(C(C)(C)C)C(=O)[C@@H]3[C@]3(Cc4ccccc4)C(=O)N(c4ccc(Br)cc4)C(=O)N23)cc1	Pf growth 48h 4.15µM, CHX counter 12.1, Pf growth 96h 5.22µM
CCOc1ccc(N=C(NN)c2ccc3ccccc3n2)cc1	Shiga inhibitor 31, CHX counter 44
Oc1ccc(Cl)cc1-c1cc(-c2ccco2)[nH]n1	Shiga inhibitor 56.7, Pf growth 48h inconclusive, CHX counter 30.3, Pf growth 96h inconclusive
COc1ccc(N2CCN(C(=O)CCCC(=O)c3ccccc3)CC2)cc1	none
CCOc1ccc(NC(=S)NC(=O)C2CCCC2)cc1	Shiga inhibitor 69, CHX counter 16, Pf growth 96h inconclusive
N#Cc1ccccc1CSc1nnc(Cc2ccccc2)o1	Shiga inhibitor 53, CHX counter 21, Pf growth 96h inconclusive
Cc1cc(C)n(CCOC(=O)c2sc3ccccc3c2Cl)n1	CHX counter 18
Cc1oc2c(CN3CCOCC3)c(O)ccc2c(=O)c1-c1ccc(Cl)cc1	Pf growth 48h inconclusive, Pf growth 96h 9.3µM
CCC1CSC(Nc2ccc(C(=O)/C=C/c3cccc(C)c3)cc2)=N1 (stereo not given)	CHX counter 13.0, Pf growth 96h inconclusive
Cc1nc2ccc(Cc3ccc4nc(C)[nH]c4c3)cc2[nH]1	Pf growth 48h inconclusive, Pf growth 96h 10µM
CCOC(=O)C1=C(C)N=c2s/c(=C\c3ccc(OCC(=O)O)cc3)c(=O)n2C1c1ccccc1OC (stereo not given)	Pf growth 48h 1.04µM
COC(=O)c1cc(Br)c(N)cc1OC	none
S=C1NCCc2ccccc2C1c1ccccc1Cl (stereo not given)	Pf growth 48h 13.1µM, Pf growth 96h inconclusive
O=C(N/N=C/c1cccnc1)c1cc(-c2ccccc2)nc2ccccc12	Pf growth 96h inconclusive (no result: Pf growth 48h)
COc1ccccc1CNC(=O)COC(=O)c1ncc(Cl)c(Cl)c1Cl	none (no result: Shiga inhibitor, LmPK inhibitor, CHX counter)
